High-throughput results: PubChem BioAssay, National Center for Advancing Translational Sciences (NCATS)
Sfp inh = blocks B. subtilis Sfp PPTase activity. Q9F4F7. Biochemical Sfp PPTase activity, qHTS. Potency, µM, without a hit: largest response in the series, negative = inhibition, actives largely listed as inhibitors. hit rate 3.5% among 310,000;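 further: the enzyme is Sfp with the accession as filed and its product quenches rhodamine fluorescence; 0% = enzyme reaction without inhibitor and -100% = no enzyme wells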
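Step 1, compound plus 15 nM Sfp-PPTase, 15 min, room temperature. Step 2, add rhodamine-CoA (5 uM) and BHQ-2-YbbR (12.5 uM). Step 3, read 525/598 nm fluorescence at 0 and 30 min.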
HP1b binding inh = inhibitors of HP1-beta chromodomain binding to methylated histone tails. AID 540317. Potency, µM (highest dose often 114 µM), without a hit: at the highest dose activity change, negative = inhibition, usual class: inhibitors. hit rate 0.56% among 390,000. P83916. AlphaScreen HP1-beta / biotin-H3K9me3 peptide binding; further: nearly all actives have a fitted effect of over 70% in size
Target sequence (P83916 whole entry, looked up): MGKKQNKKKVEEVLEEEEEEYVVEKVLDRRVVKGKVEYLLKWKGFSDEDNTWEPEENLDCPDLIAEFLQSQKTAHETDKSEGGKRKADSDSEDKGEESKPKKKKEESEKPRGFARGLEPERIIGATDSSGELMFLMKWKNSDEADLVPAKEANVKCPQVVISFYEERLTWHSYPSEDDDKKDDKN
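HP1-beta protein (50 nM final) preincubated 30 min at room temperature with biotinylated H3(1-18)K9me3 peptide (50 nM) in PBS pH 7.4, 0.01% Tween-20, then compound added for 30 min. AlphaScreen streptavidin donor/nickel chelate acceptor beads (10 ug/mL final), 30 min dark, luminescence read.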
G9a inh = G9a (human) methyltransferase inhibition | Q96KQ7 | G9a H3K9 monomethylation, AlphaScreen, 2 h | Potency, µM (series often up to 102 µM), inactives show at the top dose activity, negative = inhibition, most hits filed as inhibitors | hit rate 8.8% among 350,000; further: on the % scale 0 is the no-effect control and ±100 the full control effect; nearly all actives have a fitted effect of over 75% in size
Target sequence (Q96KQ7 913-1193 limits assumed): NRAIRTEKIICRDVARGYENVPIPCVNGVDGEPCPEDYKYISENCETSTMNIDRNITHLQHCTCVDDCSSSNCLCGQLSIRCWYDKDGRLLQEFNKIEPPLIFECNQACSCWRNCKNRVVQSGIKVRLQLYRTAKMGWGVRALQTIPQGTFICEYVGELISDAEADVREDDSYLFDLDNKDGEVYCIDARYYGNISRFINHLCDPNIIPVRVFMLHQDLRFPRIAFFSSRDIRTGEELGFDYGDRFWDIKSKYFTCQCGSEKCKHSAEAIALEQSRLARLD
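Readings reflect AlphaScreen signal from monomethyl-H3K9 antibody detection. HMT at 20 nM; substrate b-H3K9 500 nM; cofactor SAM 20 uM; 2 h RT reaction; compounds tested as titrations in qHTS with 15 min preincubation.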
JMJD2A Tudor inh = blocks the human JMJD2A Tudor domain. AID 504339. Potency, µM (top dose mostly 114 µM), inactives show at the top dose activity change, negative = inhibition, hits mostly inhibitors. AlphaScreen JMJD2A-Tudor / H3K4me3 peptide binding. hit rate 4.4% among 390,000. O75164; further: on the % scale 0 is the no-effect control and ±100 the full control effect; nearly all actives have a fitted effect of over 50% in size
BAZ2B block = blocks human BAZ2B; Potency, µM (titrated, usually from 114 µM), for the others: at the top dose activity change, negative = inhibition, usual class: inhibitors; hit rate 4.4% among 360,000; AlphaScreen BAZ2B-H3K14Ac peptide displacement; AID 504333; Q9UIF8; further: on the % scale 0 is the no-effect control and ±100 the full control effect; nearly all actives have a fitted effect of over 60% in size
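AlphaScreen displacement: compounds (up to 110uM) incubated 30 min at room temperature with a preformed 50 nM BAZ2B/50 nM biotinylated H3K14Ac peptide complex in PBS pH 7.4 with Tween-20. Donor and acceptor beads at 10 ug/mL final added, 20 min light-protected before reading.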
Active calls of the source: *; ? = inconclusive; . = not tested or not shown; [ ] = remark or other dose. An excerpt weighted towards active compounds, which were near 12% of everything screened. The call rests on the fitted dose curve; in most records, active means well fitted curve in the direction sought with a large enough effect; inconclusive means small, poorly fitted or top-dose-only effect, or another doubt; inactive means no such curve, though single readings can be large; an effect the other way counts as inactive or inconclusive. Potency means the concentration at half of the fitted maximal effect.

SMILES	Sfp inh	HP1b binding inh	G9a inh	JMJD2A Tudor inh	BAZ2B block
Cc1cccc(OCCSc2nc3ccccc3n2CC(=O)N2CCOCC2)c1C	.	-13%	10µM*	-26%	?
C=CCOc1ccc(CNn2cn[nH]c2=S)cc1	-7%	25%	20µM*	32µM*	-2%
O=C(/C=C/c1ccco1)NC(=S)NNC(=O)c1ccco1	-6%	-4%	11µM*	-21%	2%
CC(NS(=O)(=O)c1ccccc1)C(=O)Nc1nccs1 (stereo unspecified)	6%	40%	-1%[59 µM]	-20%	-3%
COc1ccccc1NC(=S)NCc1ccco1	56µM*	13%	?	-23%	-3%
Cc1ccnc(NC(=O)c2ccc(S(=O)(=O)N3CCCC3)cc2)c1	.	41%	21%[2.33 µM]	-14%	11%
Cc1ccc(NC(=O)CSCc2cc(=O)n3nc(C4CC4)sc3n2)cc1	9%	15%	21%	32µM*	-20%
CCN(CC)c1ccc(/C=N/NC(=S)NCc2ccccc2)c(O)c1	14%	-9%	-13%[59 µM]	-26%	22µM*
O=c1[nH]c(-[n+]2ccccc2)c(/C=N/NC([S-])=Nc2ccccc2)s1	?	-6%	22µM*	-28%	-38%
Cc1cc(C)cc(OC(C)C(=O)Nc2c(C(=O)c3ccccc3)oc3ccccc23)c1 (stereo unspecified)	.	86%	44%[59 µM]	42%	6%
CC(=O)/C(=N/Nc1ccccc1)Sc1nnc(CCc2ccccc2)n1-c1ccccc1	-16%	-9%	?	?	9%
Cc1cccc(-n2c(C)nc3sccc3c2=O)c1	5%	55%	-9%[0.501 µM]	0%	8%
CCOC(=O)C(=NC(C)(C)C)NNc1cc(Cl)ccc1Cl	-7%	-2%	18µM*	?	?
CN(C)c1ccc(NC(=O)CN2CCc3ccccc3C2)cc1	11%	?	13µM*	50µM*	40µM*
CCCCC(=O)NC(=S)Nc1cc(C(=O)O)ccc1OC	10%	30%	1%	-5%	-23%
O=C(O)/C=C/C(=O)Nc1ccc2nccnc2c1	1%	35%	50µM*	-12%[57.1 µM]	-14%
CC(NC(=O)CN1C(=O)NC(C)(c2cccc3ccccc23)C1=O)c1ccccc1 (stereo unspecified)	4%	13%	?	-8%	1%
CC(=O)C1=C(O)C(=O)N(c2ccccn2)C1c1cccc(F)c1 (stereo unspecified)	-14%	29%	45µM*	-11%	?
CCc1cccc(OCC(=O)Nc2ccc(S(=O)(=O)N3CCCC3)cc2)c1	12%	38%	40%	-5%	0%
COCCCN1C(=O)C(O)=C(C(=O)c2ccco2)C1c1ccccc1 (stereo unspecified)	9%	11%	10%[12.7 µM]	50µM*	?
CC(=O)Nc1sc2c(c1C(c1ccc(F)cc1)N1CCOCC1)CCCC2 (stereo unspecified)	-27%	-32%	?	?	50µM*
CN(Cc1cc([N+](=O)[O-])c2cccnc2c1O)C1CCCCC1	-9%	.	11%[59 µM]	.	7.9µM*
CCOc1ccc(C(c2c(O)cc(C)n(CCOC)c2=O)N2CCC(C)CC2)cc1 (stereo unspecified)	.	27%[57 µM]	-31%[59 µM]	-14%	-9%
O=c1c(/C=N/Nc2ccccc2)c(Sc2nnnn2-c2ccccc2)nc2ccccn12	6%	9%	-13%[12.7 µM]	-15%	7%
Cc1ccc(S(=O)(=O)N(Cc2n[nH]c(=S)n2-c2ccccc2)c2cccc(Cl)c2)cc1	-3%	21%	.	-13%	?
SMILES	Sfp inh	HP1b binding inh	G9a inh	JMJD2A Tudor inh	BAZ2B block
COc1cc(-c2cccc([C@H]3[C@@H]4C=CC[C@@H](C)[C@@H]4C(=O)N3Cc3ccccc3)c2)cc(OC)c1OC	?	26%	0%[59 µM]	-21%	.
Cc1ccccc1C(=O)NCC(=O)NNC(=S)NC(=O)c1ccccc1	-3%	22%	1.1µM*	-6%[57.1 µM]	-4%
CCN(CC(=O)Nc1ccc2c(c1)OCCO2)CC(=O)Nc1ccc(C)c([N+](=O)[O-])c1	.	-17%[57 µM]	.	?	.
O=C(N/N=C1\NC(=O)C(CO)(CO)S1)c1ccccc1	-29%	25%	16%[59 µM]	?	-14%
COc1cc(C(=O)O)nc2ccccc12	63µM*	-10%	12%[2.33 µM]	13µM*	40µM*
CCCCC(=O)NC(c1ccc(Cl)cc1Cl)c1ccc2cccnc2c1O (stereo unspecified)	16%	28%	.	?	?
O=C1CSc2ccc(S(=O)(=O)NCc3ccccc3Cl)cc2N1	6%	5%[57 µM]	.	-14%	-6%
COc1ccc(-n2c(CCc3ccccc3)n[nH]c2=S)cc1	-10%	9%	-117%	11µM*	-34%
C[C@H](NC(=O)c1ccccc1Cl)C(=O)NCc1cccs1	11%	42%	45µM*	-14%	-19%
Cc1nn2c(=O)cc(COC(=O)c3cccc(NC(=O)c4ccc(C(C)(C)C)cc4)c3)nc2s1	.	8%	7%[59 µM]	-20%	-3%
O=C(Cc1ccc(Br)cc1)Nc1ccc(S(=O)(=O)Nc2ncccn2)cc1	-8%	58%	.	-11%	-6%
C=CCCn1c(Cl)c(C#N)sc1=O	-21%	31%	.	-19%	.
O=C(Cc1ccc(Cl)cc1)Nc1ccc(S(=O)(=O)Nc2ncccn2)cc1	-7%	40%	79µM*	-9%	-29%
COc1ccccc1CNc1ccc(-c2nc(-c3ccccn3)no2)cc1[N+](=O)[O-]	.	51%	2%[59 µM]	-17%	13%
CCC(Sc1n[nH]c(=O)[nH]c1=O)C(=O)OCc1ccccc1 (stereo unspecified)	?	28%	?	-10%	0%
O=C(Cn1cc(S(=O)(=O)Cc2ccccc2F)c2ccccc21)N1CCOCC1	-16%	45%	22µM*	-12%	-18%
COc1cc(-c2nc(SCC(=O)Nc3ccc(C)cc3)c(-c3ccc(F)cc3)[nH]2)cc(OC)c1OC	.	27%	-2%[59 µM]	?	-13%
COc1ccc(O)c(N)c1	56µM*	.	7.9µM*	.	50µM*
Cc1ccc(CNC(=O)C2CCN(S(=O)(=O)Cc3ccccc3)CC2)cc1	.	57%	-39%[59 µM]	2%	5%
COC(=O)CCc1sc(NC2CCCCC2)nc1-c1ccc(OC)cc1	-62%	?	13µM*	?	?
N=C(N)c1ccc(OCCCCCOc2ccc(C(=N)N)cc2)cc1 (tested in a mixture with another compound)	.	.	20%[12.7 µM]	.	.
CC(C)[C@H]1COCCS(=O)(=O)N1Cc1ccccc1-c1cccc(Cl)c1	.	39%	.	-8%	.
CCN(CC)CC(=O)Nc1ccc2c(c1)N(C(=O)CN(CC)CC)c1ccccc1CC2	-3%	33%	56µM*	-14%	1%
O=C1c2ccccc2-c2onc3c(N4CCN(CCO)CC4)cc(N4CCN(C(=O)c5ccco5)CC4)c1c23	5µM*	?	28µM*	25µM*	16µM*
COc1cccc(CNC(=O)c2cc3c(=O)oc4ccc(C)cc4c3s2)c1	.	40%	8%[59 µM]	-8%	-19%
CN1CCN(C2=Cc3ccccc3Sc3cc(F)c(Cl)cc32)CC1	?	-6%	18µM*	50µM*	35µM*
